Pf growth 48h: P. falciparum growth inhibition at 48 hours (one generation); P. falciparum luciferase growth in erythrocytes, 48 h; Potency, µM (titrated, usually from 28.7 µM), for the others: at the highest dose activity change, negative = inhibition, usual class: inhibitors; actives 5.9% (n = 310,000); AID 504832; further: potency means the concentration at half of the fitted maximal effect; on the % scale 0 is the no-effect control and ±100 the full control effect
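Luciferase-expressing P. falciparum in infected erythrocytes (2% hematocrit, 0.1% parasitemia final) in RPMI 1640/0.5% Albumax were exposed to compound for 48 hours at 37 C, 5% CO2; growth read as luminescence.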
Pf growth 96h: P. falciparum growth inhibition at 96 hour, primary screen for plastid delayed-death inhibitors | actives 6.9% (n = 320,000) | P. falciparum luciferase reporter growth, 96 h | Potency, µM (series often up to 28.7 µM), inactives show at the top dose activity change, negative = inhibition, usual class: inhibitors; further: potency means the concentration at half of the fitted maximal effect; on the % scale 0 is the no-effect control and ±100 the full control effect
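Infected RBCs, 2% Hct / 0.05% parasitemia final; luciferase-reporter P. falciparum; cpd 96 h, 37 C, 5% CO2; luciferase detection reagent; luminescence.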
Cycloheximide cs: counter-screen hit for Shiga toxin inhibitors, cycloheximide; max response, %; cell reporter, cycloheximide protein synthesis inhibition counterscreen; actives 12% (n = 300,000); in the data active means max response mostly above about 13%, no sharp cut-off; inactive means mostly below about 14%; further: read at 38.3 µM for the half of the compounds with a filed dose; 0% is about no effect
NS1 inh: influenza NS1 inhibition; Potency, µM (series often up to 46.1 µM), without a hit: top-dose activity, positive = more growth; AID 2326; actives 0.4% (n = 270,000); calls by dose curve; further: potency means the concentration at half of the fitted maximal effect; actives are rising curves; nearly all actives have a fitted effect of over 50% in size
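Compounds were scored for reversing the slow growth caused by influenza A NS1 in S. cerevisiae, measured by optical density at 600 nm. Assay medium contained 2% galactose at pH 6.0; NS1-free yeast of the same strain were the positive control.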
Shiga inhibitor: inhibitors of Shiga toxin in Vero cells | inhibition, % at 38.7 µM | actives 9.2% (n = 290,000) | Vero cells, Shiga toxin protein synthesis inhibition reporter; in the data active means inhibition mostly above about 28%, no sharp cut-off; inactive means mostly below about 43%; further: 0% is about no effect
SARS PLP yeast: blocks SARS-CoV papain-like protease in a yeast assay. Potency, µM (titrated, usually from 32.9 µM), for the others: at the highest dose activity, positive = growth rescue, hits mostly activators. S. cerevisiae expressing SARS-CoV PLpro, growth rescue. actives 0.19% (n = 330,000); calls by dose curve; further: potency means the concentration at half of the fitted maximal effect; 0% is about no effect; nearly all actives have a fitted effect of over 55% in size
* marks the source's active call; other numbers are inactive results; ? = inconclusive; · = not tested or not shown; [ ] = another dose, or the depositor's remark. Compounds with a hit are over-represented: about 21% of the library has one in this group of screens. Unless noted, the call rests on the fitted dose curve; in most records, active means well fitted inhibition curve with a large enough effect; inconclusive means small, poorly fitted or top-dose-only effect, or another doubt; inactive means no such curve, though single readings can be large or run the other way.

SMILES	Pf growth 48h	Pf growth 96h	Cycloheximide cs	NS1 inh	Shiga inhibitor	SARS PLP yeast
CC1CCCC(C)N1C(=O)Cn1nnc(-c2ccc([N+](=O)[O-])cc2)n1 (configuration not stated)	6%	-25%	-1	19%	25	2%
COc1cc(OC)c(C(=O)O/N=C(\N)c2ccc(C)cc2)cc1OC	?	80%	15*	-2%	11	-8%
O=C(O)c1c(NC(=O)N2CCOCC2)sc2c1CCCC2	16%[0.00184 µM]	26%	13*	-1%	29	-8%
O=C(NCCSCc1c(F)cccc1Cl)c1ccco1	?	-20%[5.75 µM]	29*	-163%	119	-20%
Cc1ccc(CNC(=O)NCc2ccccc2)cc1	110%	65%	26*	·	149*	0%
C(=N\Nc1nc2ccccc2[nH]1)/C1CCCCC1	?	?	61*	·	114*	12%
Cc1ccc(Oc2ccc(C(F)(F)F)cc2[N+](=O)[O-])c([N+](=O)[O-])n1	40%	38%	30*	-3%	58	-2%
COc1ccc(CNc2ccccn2)c(O)c1	-21%	?	20*	38%	48*	18%
Cc1csc(=O)n1CCC(=O)O	14%	10%	-3	0%	-12	2%
O=C(Nc1cccc2ccccc12)c1ccccc1	96%	94%	42*	6%	96*	-1%
COc1ccc(NC(=O)CN2CCC(n3c(C)nc4cc(F)ccc43)CC2)c(OC)c1	?	4%	-5	2%	-19	10%
CC12CCC(c3nnc(SCC(=O)Nc4cccc5ccccc45)nc31)C2(C)C (configuration not stated)	-7%	?	-3	-21%	-2	2%
CCOc1cc2c3c(c1)C(C)CC(C)(C)N3C(=O)C2=O (configuration not stated)	?	0.83µM*	-1	0%	-19	-7%
CC(=O)Nc1ccccc1C(=O)C(=O)Nc1ccc(C(=O)N2CCOCC2)cc1	81%	-20%	7	·	10	-2%
CCN(c1ccc(Cl)cc1)S(=O)(=O)c1nnc(NC(=O)C(C)C)s1	4%	16%	0	1%	2	0%
CCOC(=O)C1CCN(C(=O)N(CC)CC)CC1	4%	-15%	-1	2%	-6	1%
CCNC(=S)Nc1ccc(N(c2ccccc2)C(C)C)cc1	0%	·	17*	-5%	57*	0%
Nc1ccc(SCC(=O)Nc2cccc([N+](=O)[O-])c2)cc1	31%	127%	37*	·	51	-1%
CN(C)c1ccc(NC(=O)Nc2ccc3c(c2)nnn3C)cc1	15%	-1%	32*	0%	·	3%
CC(Nc1nc(N2CCCCC2)nc2ccccc12)c1ccccc1 (configuration not stated)	·	?	3	-33%	-4	4%
CC(NC(=O)CN1C(=O)NC2(CCc3ccccc32)C1=O)c1ccccc1 (configuration not stated)	0%	8%	·	·	·	-7%
Cc1ccc(C(=O)COC(=O)c2nc3nccc(C)n3n2)c(C)c1	?	12%	·	·	·	22%
CC(=O)Nc1ccc2c(c1)nc(C)n2-c1ccccc1	46%	?	13*	14%	36	5%
COC(C(=O)Nc1ccnn1C1CCN(C(=O)c2ccc(C)cc2)CC1)c1ccccc1 (configuration not stated)	-19%	11%	0	-7%	-4	0%
COc1ccc(C(=O)NCc2nnc(SCC(=O)N3CCCC3)o2)cc1	19%	-21%	-5	7%	-14	-1%
O=C(CCCOc1ccc(Cl)cc1Cl)NN1CCOCC1	15%	0%	0	2%	13	-12%
C=CCn1c(N)c(C(=O)Nc2ccc(C)cc2)sc1=S	·	6%	30*	3%	15	18%
O=C(O)CCCCCNCc1ccncc1	3%	?	-3	-9%	-13	2%
O=C(CSc1ccccc1)NCCc1ccc(F)cc1	8%	3.3µM*	29*	1%	·	5%
CC1CCC(NC(=O)C(=O)Nc2ccc3c(c2)OCO3)CC1 (configuration not stated)	217%	?	57*	16%	116*	3%

High-throughput results deposited in PubChem by National Center for Advancing Translational Sciences (NCATS).
